The record followed here is PubChem BioAssay (NCATS).

Results filed as inconclusive are left out. Values without a mark were called inactive. Calls come from the whole dose curve; as a rule, active = well fitted cell-killing curve with a large enough effect; inconclusive = small, poorly fitted or top-dose-only effect; inactive = flat fitted curve, though single readings scatter.

The nature of one experiment: qHTS of pediatric cancer cell lines to identify multiple opportunities for drug repurposing: Primary screen for TC32 cells (AID 1347089). Note: % is set by controls: 0 for no effect and ±100 for the full control effect; nearly all actives have a fitted effect of over 60% in size. Particulars: TC32 Ewing sarcoma viability, CellTiter-Glo luminescence, 48 h; series mostly up to 45.8 µM; activity change, negative = cytotoxic: at the top concentration. An outline of the steps: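 Measured quantity: luminescence from CellTiter-Glo, reflecting metabolically active TC32 cells following 48 h of compound. Curves came straight from multi-point titrations, with 8 or 11 points in primary and 11 in confirmatory screening.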
(Quantitative high-throughput screening tests each substance at several concentrations.)
In the case of `C[C@]12CC[C@H]3[C@@H](CCC4=CC(=O)CC[C@@H]43)[C@@H]1CC[C@@H]2OC(=O)CCc1ccccc1`, the “activity change, negative = cytotoxic” value was 3.79%.

For the compound `CN1C(=S)CN=C(c2ccccc2)c2cc(Cl)ccc21`, the “activity change, negative = cytotoxic” value is 10.2%.

As for `C=C1C[C@@H]2[C@H](CC[C@]3(C)C(=O)CC[C@@H]23)[C@@]2(C)C=CC(=O)C=C12`, the “activity change, negative = cytotoxic” value was -12.1%.

Take `Clc1ccc(COC(Cn2ccnc2)c2ccc(Cl)cc2Cl)cc1` (stereo not drawn): the “activity change, negative = cytotoxic” value was 8.23%.

Regarding `Cc1ccc(-c2nc3ccc(C)cn3c2CC(=O)N(C)C)cc1`, the “activity change, negative = cytotoxic” value is 9.51%.

On to `CC1OC(C)OC(C)O1` (stereo not drawn), for which the “activity change, negative = cytotoxic” value is 4.75%.

For `Clc1ccc(CCC(Cn2ccnc2)Sc2c(Cl)cccc2Cl)cc1` (stereo not drawn), the “activity change, negative = cytotoxic” value is 5.97%.

For the compound `CCN(CC)C(=O)N[C@@H]1C=C2c3cccc4[nH]cc(c34)C[C@@H]2N(C)C1`, the “activity change, negative = cytotoxic” value is 9.68%.

A further experiment can be described thus: qHTS of pediatric cancer cell lines to identify multiple opportunities for drug repurposing: Primary screen for DAOY cells (AID 1347090).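 Note: plate controls were DMSO for no effect and bortezomib for full effect; nearly all actives have a fitted effect of over 55% in size.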 To be noted: DAOY medulloblastoma viability, CellTiter-Glo luminescence, 48 h; series mostly up to 46 µM; activity change, negative = cytotoxic: at the top concentration. An outline of the steps: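 Cell viability, CellTiter-Glo luminescence; 500-1,000 cells/well, 8- or 11-point titration, 48 h compound exposure at 37 degrees C, 5% CO2. Controls: DMSO neutral, bortezomib 2.3 µM final as positive.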
Turning to `C[C@]12CC[C@H]3[C@@H](CCC4=CC(=O)CC[C@@H]43)[C@@H]1CC[C@@H]2OC(=O)CCc1ccccc1`, the “activity change, negative = cytotoxic” value was -3.08%.

As for `C=C1C[C@@H]2[C@H](CC[C@]3(C)C(=O)CC[C@@H]23)[C@@]2(C)C=CC(=O)C=C12`, the “activity change, negative = cytotoxic” value was -3.34%.

In the case of `Cc1ccc(-c2nc3ccc(C)cn3c2CC(=O)N(C)C)cc1`, the “activity change, negative = cytotoxic” value is -0.218%.

`CC1OC(C)OC(C)O1` (stereo not drawn): the “activity change, negative = cytotoxic” value was -0.457%.

For `Clc1ccc(CCC(Cn2ccnc2)Sc2c(Cl)cccc2Cl)cc1` (stereo not drawn), the “activity change, negative = cytotoxic” value was -6.73%.
